The structures appear in SMILES notation. Results filed as inconclusive are left out. Unmarked numbers belong to inactive results. Calls of active or inactive are those of the source. Calls follow the shape of the dose curve; as a rule, active = well fitted activation curve with a large enough effect; inconclusive = small, poorly fitted or top-dose-only effect; inactive = flat fitted curve, though single readings scatter.

The values below come from PubChem BioAssay AID720517 (National Center for Advancing Translational Sciences (NCATS), 2013).
Potency is read from the fitted curve at half-maximal effect.

The test can be described thus: qHTS for Inhibitors of Cell Surface uPA Generation: FP59 Counterscreen for Cherry-picked Compounds. As to activity (protection from FP59): 0% is about no effect. The note with it: FP59 anthrax toxin cytotoxicity counterscreen, cells; series mostly up to 115 µM; activity (protection from FP59): at the top concentration.
For `COc1ccc(CC(=O)Nc2nc(C)cs2)cc1OC`, the “activity (protection from FP59)” value was -1.52%. Take `OCC[C@@H]1C[C@H](O)[C@@H](O)[C@]2(OCCc3ccccc32)O1`: the “activity (protection from FP59)” value was -1.32%. `Cc1[nH]c2ccc(C(=O)OC(C)C(=O)NC3CCCCC3C)cc2c1C` (centres undefined): the “activity (protection from FP59)” value is -0.383%.

On to `Cc1oc(-c2ccccc2F)nc1CS(=O)(=O)CC(=O)NC1CCCC(C)C1C` (centres undefined), for which the “activity (protection from FP59)” value is 3.16%.

With `CC1Cc2nc(SCC(=O)N3CCCC3)n(C)c(=O)c2S1` (centres undefined), the “activity (protection from FP59)” value was -1.46%. `O=C(CN1CCOC1=O)N1CCCC(Nc2ccc(F)c(F)c2)C1` (centres undefined): the “activity (protection from FP59)” value was -1.34%. As for `CCOc1cc(C)c(S(=O)(=O)N2CCCCC2)cc1C`, the “activity (protection from FP59)” value was -0.954%. Still for that read-out and setting: the figure for `Cc1cccc(NC(=O)c2cc3c(=O)n4ccccc4nc3s2)c1` is -1.34%; for `CC(NC(=O)NC1CCCCC1)C(c1cccs1)N1CCN(C)CC1` (centres undefined) it is -1.43%. Same read-out and setting: the figure for `O=C(NCCCN1CCCC1=O)c1cccc(Oc2ccccc2)c1` is -0.779%. Take `COc1cc2oc(=O)ccc2cc1[C@H](O)[C@@H](O)C(C)(C)O`: the “activity (protection from FP59)” value is -1.29%. With `COc1cc(NC(=O)CSc2nnc3ccc(-c4ccncc4)nn23)cc(OC)c1`, the “activity (protection from FP59)” value is -1.37%.

As for `CCc1ccccc1N1C(=O)CC(Sc2nccc(C)n2)C1=O` (centres undefined), the “activity (protection from FP59)” value is -1.23%. On to `Oc1c(N=NC(=S)Nc2ccccc2F)c2ccccc2n1Cc1ccccc1Cl`, for which the “activity (protection from FP59)” value is -0.572%. On the same count and under the same terms, the figure for `O=C(NC(=S)Nc1c(F)cc(F)cc1Br)c1ccc2c(c1)OCCO2` is -1.02%; for `O=C(NCCOc1ccc(F)cc1)C1CCN(S(=O)(=O)c2ccccc2)CC1` it is -1.44%; for `Cc1ccc(NC(=O)C(C)S)cc1` (centres undefined) it is 1.44%.

Regarding `Clc1ccc(-c2nc3ccccn3c2CN2CCSCC2)cc1`, the “activity (protection from FP59)” value is 1.45%. With `CC(=O)c1cnc2nc(SCc3cccc(C)c3)nn2c1C`, the “activity (protection from FP59)” value is -1.58%.

With `COc1cccc(CC(=O)n2nc(N)c3cc4ccc(OC)cc4nc32)c1`, the “activity (protection from FP59)” value was -1.51%.

For the compound `CCOc1ccc(-c2n[nH]c(=S)n2Cc2ccccc2)cc1`, the “activity (protection from FP59)” value is -0.708%. Still for that read-out and setting: with `COC(=O)c1ccc(CN2CCCC(CNC(=O)Cc3ccc(OC)cc3)C2)cc1` (centres undefined) the figure was -1.35%; with `Cc1nc([N+](=O)[O-])cn1CCCCN1C(=O)c2ccccc2C1=O`, -0.917%; with `NS(=O)(=O)c1ccc(CCNC(=O)c2ccc(Cl)s2)cc1`, -1.27%. With `CCOc1ccc(N(CC(=O)Nc2ccc(CC)cc2)S(=O)(=O)c2c(C)[nH]c(=O)[nH]c2=O)cc1`, the “activity (protection from FP59)” value is -1.42%. Consider `CC(C)Cn1cnc2c(N)nc3ccccc3c21`, for which the “activity (protection from FP59)” value was -0.237%. The same measure, in the same setting: with `CC(/C=C/C1(O)C(C)CC(O)CC1(C)C)OC1OC(CO)C(O)C(O)C1O` (centres undefined) the figure was -1.29%. For `C[C@]12CCC(O)CC1CCC1C2CC[C@]2(C)C(c3cc(C(F)(F)F)n[nH]3)CCC12` (some centres undefined), the “activity (protection from FP59)” value is -1.52%. In the case of `COc1ccc2c(ccn2S(=O)(=O)c2ccccc2)c1`, the “activity (protection from FP59)” value was -0.86%. Regarding `Cc1ccc(OCc2cc(C(=O)N(C)Cc3cc(C4CC4)n[nH]3)no2)cc1C`, the “activity (protection from FP59)” value was -0.124%. As for `O=C1[C@H]2[C@@H](c3ccc(F)cc3)N3C(=O)N(c4cccc(F)c4)C(=O)[C@@]3(Cc3ccc(Cl)cc3)[C@H]2C(=O)N1C1CCCCC1`, the “activity (protection from FP59)” value is -0.34%. Same read-out and setting: with `C=C(C)C(=O)O[C@H]1C/C(C)=C\C(=O)/C=C(\C)[C@H](O)[C@@H]2OC(=O)C(=C)[C@@H]21` the figure was 5.63%. As to `Cc1ccnc(N2CCN(C(=O)CSc3nc4ccccc4nc3N3CCC(C)CC3)CC2)c1`, the Potency was 65.6 µM (active). On to `CN(c1ccccc1)S(=O)(=O)c1ccc(C(=O)Nc2nnc(C3CC3)o2)cc1`, for which the “activity (protection from FP59)” value was -0.58%.

Turning to `CC1CCCCN1C(=O)CSc1nc2ncccc2[nH]1` (centres undefined), the “activity (protection from FP59)” value was -0.554%.

As to `CC(C)(C)NC(=O)C(c1cccs1)N(C(=O)c1csnn1)c1ccccc1F` (centres undefined), the “activity (protection from FP59)” value was -1.19%. Same read-out and setting: the figure for `CCC1(CC)NC(=O)N(CC(=O)OCC(=O)c2cc(C)c(C)cc2C)C1=O` is -1.2%; for `COc1ccc(N2CCN(S(=O)(=O)c3ccc4c(c3)NC(=O)CS4)CC2)cc1` it is -1.35%; for `O=C(/C=C/c1cccc(Oc2ccccc2)c1)N1CCOCC1` it is -1.21%.
